In PubChem BioAssay (Tox21):
Where “and” joins values, the source holds several entries; their conditions need not be identical. Equal values may be shown once. Records with an inconclusive call do not appear. Values without a mark were called inactive. Calls of active or inactive are those of the source. Calls follow the shape of the dose curve; as a rule, active = well fitted cell-killing curve with a large enough effect in the repeat runs; inconclusive = weak or mixed curves; inactive = flat fitted curve, though single readings scatter.

assay: qHTS RealTime-Glo MT Cell Viability Assay in HepG2 cells - 16 hour (AID 1224885); settings: RealTime-Glo luminescence; series mostly up to 76.8 µM; activity change, negative = cytotoxic: at the top concentration; also: nearly all actives have a fitted effect of over 50% in size
Source text: U.S. Tox21 Program National Center for Advancing Translational Sciences [NCATS] NIH Chemical Genomics Center [NCGC] U.S. Environmental Protection Agency [EPA] National Institutes of Environmental Health Sciences [NIEHS] National Toxicology Program [NTP] U.S. Food and Drug Administration [FDA] Tox21 Assay Overview: Measure of cell viability is critical in the cell-base assay. Analysis of cell viability is necessary for the characterization of cell responses to cytotoxic drugs and environmental stress. A RealTime-Glo MT Cell Viability Assay to monitor cell viability in real time of continues cell culture during 40 hours of compound treatment was used to screen Tox21 10K library compounds in HepG2 cells. The RealTime-Glo MT Cell Viability Assay is a nonlytic, homogeneous, bioluminescent method to measure cell viability in real time using a simple, plate-based method. The assay involves adding NanoLuc luciferase and a cell-permeant prosubstrate to cells in culture. Viable cells reduce the proprietary prosubstrate to generate a substrate for NanoLuc luciferase. This substrate diffuses from cells into the surrounding culture medium, where it is rapidly used by the NanoLuc Enzyme to produce a luminescent signal. The signal correlates with the number of viable cells, making the assay well suited for cytotoxicity studies.
Tox21 Assay Protocol Summary: The mixture of HepG2 cell suspension and reagents were dispensed at 600cells/6 ul/well in 1536-well tissue culture treated black solid bottom plates using a Multidrop dispenser. After the assay plates were incubated at a 37 C/5% CO2 incubator for 5 hours, 23 nL of compounds dissolved in DMSO, positive and negative controls was transferred to the assay plate by a pintool work station. The plates were incubated at 37 C for 40 hours. The luminescence intensity were measured at 0h, 8h, 16h, 24h, 32h and 40h time points using ViewLux plate reader during compound treatment.
% is scaled to controls: 0 for no effect and ±100 for the full control effect; potency is read from the fitted curve at half-maximal effect.

Compound	activity change, negative = cytotoxic	Potency
O=c1[nH]cnc2nc[nH]c12	-1.3% [at 35.3 µM]	–
Cc1onc(-c2c(Cl)cccc2Cl)c1C(=O)N[C@@H]1C(=O)N2[C@@H]1SC(C)(C)[C@@H]2C(=O)O	-0.0606% [at 35.3 µM]	–
O=C(Nc1cccc(Cl)c1)OCC#CCCl	–	43.6 µM (active)
O=C(c1ccc(O)cc1O)c1ccc(O)cc1O	–	inactive
CCCCCCCCOC(=O)c1ccc(O)cc1	–	inactive
NC(=O)C1(N2CCCCC2)CCN(CCCN2c3ccccc3CCc3ccc(Cl)cc32)CC1	–	23.9 µM (active)
CNCc1cc(F)ccc1Oc1ccc(Cl)c(Cl)c1	–	49 µM (active)
CN(C)c1ccc(SC#N)cc1	-4.05%	–
O=C1c2ccccc2Cc2ccccc21	-1.53%	–
Cc1ccc(O)c(C(C)(C)C)c1	–	inactive
S=c1[nH]c2ccccc2s1	-6.3%	–
CCC(Cl)C(Cl)C(Cl)CC(Cl)C(Cl)C(C)Cl (stereo not given)	-4.89%	–
C[n+]1ccn(Cc2ccccc2)c1	-4.6%	–
Cc1cccc(N(C)C(=S)Oc2ccc3c(c2)C2CCC3C2)c1 (stereo not given)	-10.7% [at 35.3 µM]	–
Cc1cc(O)c(C(C)(C)C)cc1Sc1cc(C(C)(C)C)c(O)cc1C	–	48.9 µM (active)
CCCCN(CCCC)c1ccc(C(=O)c2ccccc2C(=O)O)c(O)c1	-6.29%	–
Oc1ccc2cc(SSc3ccc4cc(O)ccc4c3)ccc2c1	-23.7%	–
[Cl][Au]([Cl])[Cl]	–	15.5 µM (active)
C=CC(=O)OCC(CO)(COC(=O)C=C)COC(=O)C=C	–	13.9 µM (active) and 11 µM (active)
CSc1cnc(C)cn1	-0.665% [at 200 µM]	–

Compound	activity change, negative = cytotoxic	Potency
Cc1cc(CCN2CCN(c3nsc4ccccc34)CC2)cc2c1NC(=O)CC2(C)C	–	54.9 µM (active)
Nc1ccc2cc(S(=O)(=O)O)cc(O)c2c1N=Nc1ccccc1C(F)(F)F	-6.94%	–
O=c1cccccc1O	-0.98%	–
CC/C(=C(\c1ccc(O)cc1)c1ccc(OCCN(C)C)cc1)c1ccccc1	–	61.8 µM (active)
C[C@H](CCC(=O)O)[C@H]1CC[C@H]2[C@@H]3CC[C@@H]4C[C@H](O)CC[C@]4(C)[C@H]3CC[C@]12C	–	inactive
O=c1[nH]sc2ccccc12	–	21.9 µM (active)
CCCC/C=C/CCCCO	-7.72%	–
COc1c(C)c2c(c(O)c1C/C=C(\C)CCC(=O)O)C(=O)OC2	-3.42% [at 35.3 µM]	–
[Cl][Bi]([Cl])([c]1ccccc1)([c]1ccccc1)[c]1ccccc1	–	7.71 µM (active)
CC(C)(C)c1ccc(C(=O)O)cc1	2.09%	–
Cc1cc(N)c(S(=O)(=O)O)cc1Cl	-0.242%	–
CCCC1O[C@@H]2C[C@H]3[C@@H]4CCC5=CC(=O)C=C[C@]5(C)[C@H]4[C@@H](O)C[C@]3(C)[C@]2(C(=O)CO)O1 (stereo not given in full)	–	inactive
CS(=O)(=O)CCNCc1ccc(-c2ccc3ncnc(Nc4ccc(OCc5cccc(F)c5)c(Cl)c4)c3c2)o1	–	21.3 µM (active)
O=c1cc(-c2ccc(O)cc2)oc2cc(O)cc(O)c12	–	inactive
CCC(N)(CO)CO	-2.68%	–
CC[C@H](c1ccc(O)cc1)[C@@H](CC)c1ccc(O)cc1	-11.9% [at 35.3 µM]	–
C=C(C)C(=O)OCC(O)COc1ccc(C(C)(C)c2ccc(OCC(O)COC(=O)C(=C)C)cc2)cc1 (stereo not given)	–	19.5 µM (active)
CCCCCCCCCCCCc1ccc(O)cc1	–	43.6 µM (active)
NC(=O)CC[C@@H]1NC(=O)[C@H](Cc2ccccc2)NC(=O)[C@H](Cc2ccc(O)cc2)NC(=O)CCSSC[C@@H](C(=O)N2CCC[C@H]2C(=O)N[C@@H](CCCN=C(N)N)C(=O)NCC(N)=O)NC(=O)[C@H](CC(N)=O)NC1=O	0.272% [at 35.3 µM]	–
NNC(=O)c1cccc(C(=O)NN)c1	1.93%	–
